High-throughput results: PubChem, The Scripps Research Institute Molecular Screening Center
FBW7 activator: human FBW7 E3 ligase activation, primary screen; AlphaScreen FBW7–phospho-cyclin E peptide binding, activator screen; normalized activity (activation), % at 26.1 µM; 650,000 tested, 0.13% active; in the data active means normalized activity above about 1.9%;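 further: purified mutant Fbw7 with reduced substrate affinity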
GPR151 activ: activates the human receptor GPR151 | PathHunter beta-arrestin GPR151 cells, luminescence | activation, % at 11.2 µM | Q8TDV0 | 650,000 tested, 1% active; in the data active means activation above about 4.9%;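 further: 0% = median of compound wells and 100% = cells with positive control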
Target sequence (Q8TDV0 whole entry, looked up): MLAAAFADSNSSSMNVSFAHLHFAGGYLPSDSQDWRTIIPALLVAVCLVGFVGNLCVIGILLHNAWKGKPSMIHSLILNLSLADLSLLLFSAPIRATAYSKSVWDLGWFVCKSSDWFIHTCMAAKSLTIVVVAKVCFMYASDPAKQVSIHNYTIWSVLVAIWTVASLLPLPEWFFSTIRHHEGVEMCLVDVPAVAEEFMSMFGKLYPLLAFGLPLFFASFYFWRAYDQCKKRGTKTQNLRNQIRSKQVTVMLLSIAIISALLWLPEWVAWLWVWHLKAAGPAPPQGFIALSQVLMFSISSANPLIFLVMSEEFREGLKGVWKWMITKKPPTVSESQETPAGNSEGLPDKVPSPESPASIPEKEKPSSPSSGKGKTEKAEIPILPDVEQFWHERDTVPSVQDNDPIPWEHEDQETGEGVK
TEAD-YAP inh: TEAD-YAP interaction inhibition; AID 1259422; 640,000 tested, 1.4% active; inhibition, % at 9.12 µM; HEK-TIYL cells, TEAD-Gal4/YAP UAS-luciferase luminescence; in the data active means inhibition above about 32%;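 further: 0% = median of test compound wells and 100% = reference inhibitor wells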
MITF inh: inhibitors of human MITF | O75030 | AlphaScreen MITF homodimerization, bead proximity signal | inhibition, % at 2.6 µM | 650,000 tested, 0.91% active; in the data active means inhibition above about 50%;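 further: 0% = vehicle wells with protein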
GPR151 conf act: human GPR151 activation, confirmation screen. shares compounds with GPR151 activ. GPR151 PathHunter beta-arrestin cells, luminescence, 90 min; % of EA-reagent control over plate median. activation, % at 11.2 µM. 6,700 tested, under 10 active. AID 1508609;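 active means mean percent activation across replicates above the confirmation screen cutoff of 4.91%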
GPR119 counter: activates human GPR119 in a GPR151 counter-screen; shares compounds with GPR151 activ; GPR119 PathHunter beta-arrestin cells, luminescence, 90 min; 0 = compound-well median, 100 = enzyme-acceptor control; AID 1508611; 6,700 tested, 0.3% active; activation, % at 11.2 µM;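 active means mean percent activation in the counterscreen above 29.09%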;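 further: counterscreen on off-target GPR119 to flag nonselective hits from the GPR151 activator screen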
* = called active by the depositor; . = no result shown; ! = not confirmed by another sample. Rows were chosen to be rich in hits. Some 3.5% of all compounds tested hit in one or more screens of this group.

SMILES	FBW7 activator	GPR151 activ	TEAD-YAP inh	MITF inh	GPR151 conf act	GPR119 counter
CNC(=O)OCc1ccc(-c2ccc(Cl)cc2)o1	0.0	5.9*	-11.4	0.3	0.4	7.3
COC(=O)CCS(=O)(=O)c1ccc(Cl)cc1	0.1	-0.1	1.0	-6.4	.	.
CN1C(=O)/C(=N/OC(=O)c2ccc(Cl)cc2Cl)c2ccccc21	-0.1	0.8	5.8	-8.8	.	.
CC(=O)OCC1=C(C(=O)O)N2C(=O)[C@@H](NC(=O)Cc3cccs3)[C@H]2SC1	-0.2	18.8*!	-3.4	-9.0	0.8	3.9
C/C(=N\NC(=S)NCc1ccco1)c1cccc([N+](=O)[O-])c1	-0.1	5.0*	6.9	3.4	2.2	10.1
Cc1cccnc1C1(O)CCN(C(=O)Cc2nn(C)c(=O)c3ccccc23)CC1	-0.1	-1.2	2.5	1.5	.	.
CCN(CC)S(=O)(=O)c1ccc(Cl)c(C(=O)Nc2nccs2)c1	0.1	-1.3	17.2	4.8	.	.
O=C1CCC([N+](=O)[O-])C(c2ccc(Cl)c(Cl)c2)N1 (stereo not given)	0.0	-0.6	-5.9	-7.1	.	.
Cc1ccc(-c2nnc(Nc3ccccc3)c3ccccc23)cc1S(=O)(=O)N1CCOCC1	0.1	1.7	2.6	-11.2	.	.
CC(C)n1cnc2c(NCc3ccccc3)nc(-c3ccc(C(=O)NC4CC4)cc3)nc21	-0.1	0.3	-16.8	-9.3	.	.
Cc1c(C(=O)N2CCN(c3ccccn3)CC2)sc2ncn(Cc3ccccc3F)c(=O)c12	-0.1	0.4	-17.7	4.3	.	.
COc1ccc(N2CCN(C(=O)Cc3ccc(Cl)cc3)CC2)c([N+](=O)[O-])c1	-0.1	0.4	11.7	12.6	.	.
CCc1ccccc1Nc1nncc(=O)[nH]1	0.0	7.2*	10.5	-1.0	-1.6	-9.5
C=CCn1c(/N=C/c2ccc(OC)cc2)nc2ccccc21	0.1	5.0*	5.3	6.2	1.6	11.9
C/C(=N\Nc1ccc([N+](=O)[O-])cc1S(=O)(=O)N1CCOCC1)c1cccs1	-0.1	6.3*	3.9	-8.3	-0.1	-11.8
COc1ccc(S(=O)(=O)Nc2cccc(N(C)S(C)(=O)=O)c2)cc1C	0.2	-1.4	12.0	8.8	.	.
COc1ccc(C(=O)NC(C)c2nnc(SCC(=O)Nc3ccccc3)n2C)cc1 (stereo not given)	-0.2	9.6*	10.9	0.0	0.9	2.6
COc1ccc(OCC(=O)N/N=C/c2cc3c(cc2[N+](=O)[O-])OCO3)cc1	-0.1	10.2*	-6.1	-1.2	-0.4	-14.7
O=C1NCC2=C1C(c1ccccc1O)Nc1ccccc1N2 (stereo not given)	-0.1	9.2*	-4.4	5.4	-0.2	9.2
CCOc1ccc2nc(SCC(=O)Nc3ccc(O)c(C(=O)O)c3)sc2c1	0.5	-1.9	2.5	9.8	.	.
CC(C)c1ccc(C(=O)Nc2ccc(N(C)C)cc2)cc1	-0.2	18.8*	6.5	6.5	-1.1	-11.1
O=C(NCCSC1CCCCC1)Nc1ccccc1	-0.1	5.1*	0.7	-10.4	-1.0	-17.9
CS(=O)(=O)N(CC(=O)N1CCN(c2ccc(F)cc2)CC1)c1ccc(Cl)cc1	0.1	5.6*	-1.7	5.6	0.0	-3.2
Cc1ccc(Cn2nnc3c(=O)[nH]c(C4CCN(C(=O)c5ccco5)CC4)nc32)cc1	0.2	0.9	6.5	24.5	.	.
O=C(Cc1cn(-c2ccc(Nc3cnccn3)nn2)c2ccccc12)NCCOc1ccccc1	0.0	6.2*	9.8	7.3	-0.6	-6.1
SMILES	FBW7 activator	GPR151 activ	TEAD-YAP inh	MITF inh	GPR151 conf act	GPR119 counter
COc1ccc(CC2(CCC(=O)N[C@H](C)c3ccc(OC)cc3)CCC(=O)N2)cc1 (stereo not given in full)	-0.1	5.1*	6.7	-4.2	-0.9	-6.7
COC(=O)c1ccc(NC(=O)/C(=C\c2ccc(OC)c(OC)c2)NC(=O)c2ccc(Cl)cc2)cc1	0.1	7.8*	1.0	3.7	0.1	2.7
CC(NC(=O)c1cccnc1)c1nnc2n1CCN(Cc1cccc(OCCO)c1)CC2 (stereo not given)	0.1	-1.7	-6.3	16.2	.	.
COc1ccc(C2C(C(=O)NCC3COc4ccccc4O3)c3ccccc3C(=O)N2c2ccc(OC)cc2)cc1 (stereo not given)	0.4	7.2*	7.8	8.3	0.0	-8.2
OC(COCc1ccccc1F)CN1CCN(c2ccccc2)CC1 (stereo not given)	-0.1	1.4	-1.1	3.9	.	.
O=C(Nc1ccccc1)c1cc(N2CCN(c3ccccn3)CC2)nc2ccccc12	0.3	5.1*	4.8	5.9	-0.2	-0.2
O=C(Nc1ccc(S(=O)(=O)N2CCCCCC2)cc1)C(Cl)(Cl)Cl	-0.1	6.7*	-0.1	5.7	0.0	-7.4
CC(C)[C@H]1NC(=O)[C@H]2CN(C(=O)c3ccccc3)CCN2C1=O	-0.1	1.2	-12.1	4.0	.	.
CCCOc1ccc(/C=N/NC(=O)c2ccc(C)c([N+](=O)[O-])c2)cc1	0.0	-0.6	3.7	35.7	.	.
COc1ccccc1CNC(=O)c1nn(C)c2c1COc1ccccc1-2	0.1	0.0	-14.6	7.6	.	.
C1=CCC(CN2CCN(C3CCCC3)CC2)CC1 (stereo not given)	0.0	5.1*	-5.8	32.8	0.8	13.2
COc1cccc(C2=NOC(C(=O)Nc3cc(C)ccc3O)C2)c1 (stereo not given)	-0.3	-0.3	-7.9	1.2	.	.
COc1ccc(-c2nc3c4ccccc4ccn3c2C(C)=O)cc1	0.1	1.4	1.0	12.6	.	.
Cc1cc(NC(=O)CSc2nc(NCC3CCCO3)c3ccccc3n2)n[nH]1 (stereo not given)	-0.1	-0.4	-0.2	-7.1	.	.
c1ccc(OCCNc2ncnc3nc(Nc4cnccn4)[nH]c23)cc1	0.0	5.7*	4.2	4.1	-1.5	-2.1
COC(=O)c1ccc(NC(=O)CN2CCN(C(=O)c3ccco3)CC2)cc1	0.0	-1.2	23.6	1.9	.	.
N#Cc1cc2c(nc1SCC(=O)Nc1ccccc1)CCCC2	-0.2	-1.2	-38.4	-6.7	.	.
CCOc1ccc(-n2nc(C(=O)Nc3ccc(OC)c(OC)c3)c3ccccc3c2=O)cc1	0.6	5.6*	-5.7	12.0	-0.8	9.2
COc1ccc(CCNc2cc(N3CCN(S(=O)(=O)c4ccc(OC)c(OC)c4)CC3)ccc2[N+](=O)[O-])cc1OC	-0.2	0.3	-5.9	1.8	.	.
CC(=O)c1ccc(NC(=O)CSc2nc3ccc(NC(=O)c4ccccc4C(=O)O)cc3s2)cc1	0.1	-0.1	-35.8	10.5	.	.
CC1=NN(c2ccc(C)cc2)C(=O)C1	-1.2	-1.4	2.7	12.9	.	.
CCCC(=O)Nc1cccc(Oc2ccc3c(c2)C(=O)NC3=O)c1	-0.1	6.0*	-3.8	-8.9	-0.5	-7.8
NC(=O)c1cccc2nc3ccccc3nc12	0.2	8.8*	4.1	1.1	0.2	-7.6
CCNC(=O)C(=O)NCC1CCCN1S(=O)(=O)c1ccc(C)cc1 (stereo not given)	-0.1	6.2*	-1.7	-1.1	-0.6	-3.0
